# Reference: the supplement of paper PMC10981050
# “And” between values parts separate entries of the source, which are not always exact repeats. Identical values can stand only once. Counter-ions that a name gives are not always drawn.
# Tests used:
# Assay in all cases: cell viability relative to vehicle control; higher = less cytotoxic
# Settings in all cases: 10 µM
# K562 = test system: K562
# Method in brief: (§1)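 Four leukaemia lines, as CRISPR-edited mutant clones and isogenic wild-type clones, were tested against Selleck bioactive, kinase and epigenetic probe libraries after removal of identity-inconsistent compounds. Cells were exposed to a single 10 µM dose for 48 h, and CellTiter-Glo luminescence was then read. Viability was calculated relative to the on-plate vehicle control.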
# MARIMO = test system: MARIMO
# Method in brief: as §1
# MOLM14 = test system: MOLM14
# Method in brief: as §1
# OCI-AML2 = test system: OCI-AML2
# Method in brief: as §1
Structure (SMILES),cell viability (K562; SRSF2 genotype: SRSF2 P95H/wt),cell viability (K562; SRSF2 genotype: SRSF2 wt/wt) [%],cell viability (MARIMO; SRSF2 genotype: SRSF2 P95H/wt) [%],cell viability (MARIMO; SRSF2 genotype: SRSF2 wt/wt) [%],cell viability (MOLM14; SRSF2 genotype: SRSF2 P95H/wt) [%],cell viability (MOLM14; SRSF2 genotype: SRSF2 wt/wt) [%],cell viability (OCI-AML2; SRSF2 genotype: P95H/wt) [%],cell viability (OCI-AML2; SRSF2 genotype: wt/wt) [%]
C=C1CC[C@@H]2[C@](C)(COC(=O)CCC(=O)O)[C@H](OC(=O)CCC(=O)O)CC[C@@]2(C)[C@@H]1/C=C/C1=CCOC1=O [Dehydroandrographolide Succinate Potasium Sa],105% and 103%,105,105,101,99.1,105,109,104
O=C1CCC(N2C(=O)c3ccccc3C2=O)C(=O)N1 (stereo not given) [Thalidomide],92.1% and 86.8%,84.5,83.2,86.4,87.5,86.7,93.8,91.4
Cc1ccc(S(=O)(=O)NC(=O)NN2CC3CCCC3C2)cc1 (stereo not given) [Gliclazide (Diamicron)],95.8% and 105%,109,106,111,103,106,113,101
COc1ccc(CCc2cc(OC)c(OC)c(OC)c2)cc1O [Erianin],10.3% and 30.2%,25.3,6.09,6.67,1.16,1.16,1.03,2.9
CCCCC[C@](C)(O)/C=C/[C@@H]1[C@@H](C/C=C\CCCC(=O)O)[C@@H](O)C[C@H]1O [Carboprost],110% and 101%,102,97.5,91.1,78.8,99.7,90.3,90.1
COc1cccc(CCc2ccccc2OCC(CN(C)C)OC(=O)CCC(=O)O)c1 (stereo not given) [Sarpogrelate hydrochloride],90.3% and 96%,92.4,84.3,89.3,88.1,102,96.9,100
CCc1cc2c(cc1CC)CC(NC[C@H](O)c1ccc(O)c3[nH]c(=O)ccc13)C2 [Indacaterol Maleate],68.6% and 83.2%,75.8,73.3,77,62,71.2,52.5,60.1
COc1ccc(-c2nc(N3CCOCC3)c3sc(CN(C)c4ncc(C(=O)NO)cn4)cc3n2)cn1,1.16% and 7.95%,2.68,1.32,2.78,0.39,0.45,0.79,1.17
C=C(C)[C@@H]1CC[C@]2(C(=O)O)CC[C@]3(C)[C@H](CC[C@@H]4[C@@]5(C)CC[C@H](O[C@@H]6OC[C@H](O)[C@H](O)[C@H]6O[C@@H]6O[C@@H](C)[C@H](O)[C@@H](O)[C@H]6O)[C@@](C)(CO)[C@@H]5CC[C@]43C)[C@@H]12 [Pulchinenoside A],97.5% and 96.7%,92,93.9,106,102,96.6,94.6,105
Cc1nnc(SCC2=C(C(=O)O)N3C(=O)[C@@H](NC(=O)Cn4cc(Cl)c(=O)c(Cl)c4)[C@H]3SC2)s1 [Cefazedone],102% and 107%,108,106,111,106,106,121,102
CC=Cc1cc(OC)c2c(c1)C(C)C(c1ccc(O)c(OC)c1)O2 (stereo not given) [Dehydrodiisoeugenol],90.2% and 91.2%,90.4,89.4,95.5,83.3,97.8,75.8,78.8
COc1ccccc1N1CCN(CCCNc2cc(=O)n(C)c(=O)n2C)CC1 [Urapidil hydrochloride],102% and 95.6%,96.9,97.8,102,99.6,98,96.8,95.2
C[C@@H]1C[C@H]2[C@@H]3CCC4=CC(=O)C=C[C@]4(C)[C@@]3(F)[C@@H](O)C[C@]2(C)[C@@]1(O)C(=O)CO [Dexamethasone],99.7% and 95.1%,92.8,106,99.8,95.4,90.6,98.2,103
CNC(=O)c1ccc(C)c(-n2c(C)cc(OCc3ccc(F)cc3F)c(Br)c2=O)c1,74% and 77.8%,82.4,65.6,58.4,69.8,78.8,72.8,72.2
Cc1nc2ccc(-n3ncc(C(=O)c4cc5ccccc5[nH]4)c3N)cc2[nH]1,73.6% and 86.9%,76.5,90.6,103,41.2,47.5,42.6,43.7
CN(C)CCCn1cc(C2=C(c3c[nH]c4ccccc34)C(=O)NC2=O)c2ccccc21,91.2% and 78.4%,98.8,82.9,92,36.4,32.5,34,67.1
O=C(O)C=Cc1cccc(O)c1 [3-Hydroxycinnamic acid],106% and 93.7%,97.5,86.6,97.3,87.9,93.2,91.4,94.3
CC1=C[C@H]2[C@@H](CC1)[C@H](C)CC[C@H]2[C@@H](C)C(=O)O [Dihydroartemisinic acid],99.8% and 91.7%,99.6,101,104,94.6,101,98.5,109
CC(CCC(=O)NCCS(=O)(=O)O)C1CCC2C3C(O)CC4CC(O)CCC4(C)C3CCC12C (stereo not given) [Sodium Tauroursodeoxycholate (TUDC)],91.6% and 88.5%,89.8,94,103,91.7,91.2,90.3,89.4
CN1[C@@H]2CC[C@H]1C[C@@H](OC(c1ccccc1)c1ccccc1)C2 [Benztropine mesylate],82.3% and 93.2%,87,81.9,91.2,83.7,100,88,79.9

Structure (SMILES),cell viability (K562; SRSF2 genotype: SRSF2 P95H/wt),cell viability (K562; SRSF2 genotype: SRSF2 wt/wt) [%],cell viability (MARIMO; SRSF2 genotype: SRSF2 P95H/wt) [%],cell viability (MARIMO; SRSF2 genotype: SRSF2 wt/wt) [%],cell viability (MOLM14; SRSF2 genotype: SRSF2 P95H/wt) [%],cell viability (MOLM14; SRSF2 genotype: SRSF2 wt/wt) [%],cell viability (OCI-AML2; SRSF2 genotype: P95H/wt) [%],cell viability (OCI-AML2; SRSF2 genotype: wt/wt) [%]
CC1CCC2(O)C(C)(C)C3CCC2(C)C1C3 (stereo not given) [Patchouli alcohol],92.3% and 85.5%,89.2,89.5,102,91.1,89.5,80.6,93
N#C/C(=C(/N)Sc1ccc(N)cc1)c1ccccc1C(F)(F)F,85.3% and 90.9%,85.1,54,46.4,82.4,91.5,67.7,61.3
CC(=O)O[C@H](CC=C(C)C)C1=CC(=O)c2c(O)ccc(O)c2C1=O [Acetylshikonin],4.63% and 1.27%,1.38,0.73,0.66,0.73,0.53,0.72,0.59
COCCCN1CCC(NC(=O)c2cc(Cl)c(N)c3c2OCC3)CC1 [Prucalopride],86.4% and 82%,81.5,85.9,91.6,87.3,88.9,80.5,88.7
OCCc1ccc(O)c(O)c1 [Hydroxytyrosol],94.8% and 103%,98.2,90.5,103,97.5,104,105,106
CCC(C)(C)c1ccc(CC(C)CN2C[C@@H](C)O[C@@H](C)C2)cc1 (stereo not given in full) [Amorolfine Hydrochloride],79.9% and 81.9%,99.7,66.2,71.5,81.8,81.4,49.3,71.5
Cc1ccc(C(C)C)cc2c(C)ccc1-2 [Guaiazulene],97.5% and 99%,110,102,101,93.5,105,107,93.4
COc1cc2ncnc(Nc3ccc(Cl)cc3F)c2cc1OC,87.2% and 95.4%,82.8,91.9,103,86.7,96.1,92.9,92.1
N#Cc1c(Oc2ccc(F)c(NC(=O)Cc3cccc(C(F)(F)F)c3)c2)ccc2nc(NC(=O)C3CC3)sc12,12.9% and 18.9%,19,40.9,36.8,36.6,25.9,31.6,36.8
CN(C)C(=O)CCSC(SCCC(=O)O)c1cccc(/C=C/c2ccc3ccc(Cl)cc3n2)c1 (stereo not given),102% and 103%,98.5,110,111,108,107,101,103
CNC(=C[N+](=O)[O-])NCCSCc1csc(CN(C)C)n1 [Nizatidine],106% and 107%,102,101,107,103,101,92.9,108
"CCCCC1C(=O)N(c2ccccc2)N(c2ccccc2)C1=O [Phenylbutazone (Butazolidin, Butatron)]",98.1% and 102%,94.9,97.2,102,98,99.9,106,107
CC(C)(O[C@@H]1O[C@H](CO)[C@@H](O)[C@H](O)[C@H]1O)[C@H]1Cc2cc3ccc(=O)oc3cc2O1 [Nodakenin],101% and 107%,109,98.7,101,110,100,106,103
COc1ccc(NS(=O)(=O)c2sc3ccc(Cl)cc3c2C)cc1N1CCNCC1,99.5% and 98.2%,104,100,99.2,96.4,106,87.9,78
OC[C@@H](O)CN1CCN(c2ccccc2)CC1 [Levodropropizine],90.9% and 91%,83.9,85.1,96.5,92.5,91.6,94.5,96
Cc1ccc(NCCCc2ccccc2)c(N)c1,74.3% and 88.2%,83.1,48.2,72.4,69,72.5,60.8,63.5
CCCc1cc(C)[nH]c(=O)c1CNC(=O)c1cc(-c2ccc(N3CCN(C(C)C)CC3)nc2)cc2c1cnn2C(C)C,36.5% and 35%,30.5,81.1,80,49.8,60.8,4.14,31.8
COc1cc2c(cc1OC)-c1c(C)c3ccc(OC)c(OC)c3c[n+]1CC2 [Dehydrocorydalin],88.3% and 96%,90.6,94,96,94.8,95.6,79.8,84.1
O=C(NCc1ccccc1)c1csc(Nc2ccncn2)n1 [Thiazovivin],100% and 101%,100,80.5,94.7,37.8,86.8,46,49.5
Cc1cc(C)nc(NS(=O)(=O)c2ccc(NC(=S)NC(=O)COc3ccc(Br)cc3Cl)cc2)n1,91.4% and 83.1%,85.5,82.3,90.7,83.5,91.1,88.6,84.6
